From PubChem BioAssay (NCI)
This is part of a sample that, as a whole, favours compounds with a hit. Of some 79,000 tested, about 15% had one in any assay. The source made the active and inactive calls. Rule as the data show it: active = growth inhibition above about 70%; inactive = the rest.

Tests used:
[1] = NCI Yeast Anticancer Drug Screen. Data for the rad50 strain (AID 155);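 also: 0% = growth of vehicle-only cultures of the same strain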; details: S. cerevisiae rad50 strain growth inhibition; at 50.0 µM; stronger effect = higher value
Method in brief: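 Inhibition values express reduced yeast growth in compound-treated cultures relative to vehicle-treated controls.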

[2] = NCI Yeast Anticancer Drug Screen. Data for the mec2-1 strain (AID 157); details: S. cerevisiae mec2-1 strain, at 50.0 µM, stronger effect = higher value
Method in brief: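 Strain: mec2-1 (DNA repair/cell cycle alteration). Compound exposure, then growth measured; inhibition expressed relative to vehicle.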

[3] = NCI Yeast Anticancer Drug Screen. Data for the sgs1 mgt1 strain (AID 161);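 also: 0% = growth of cultures given vehicle only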; details: S. cerevisiae sgs1 mgt1 strain, at 50.0 µM, stronger effect = higher value
Method in brief: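 Test agents were incubated with a DNA-repair-mutant yeast strain. Growth was then read and compared against vehicle-treated controls.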

[4] = NCI Yeast Anticancer Drug Screen. Data for the cln2 rad14 strain (AID 165);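 also: 0% = growth equal to vehicle treated cultures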; details: S. cerevisiae cln2 rad14 strain, at 50.0 µM, stronger effect = higher value
Method in brief: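 Compounds are applied to the cln2 rad14 yeast strain, and growth is then compared with that of vehicle-treated cultures to give inhibition.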

[5] = NCI Yeast Anticancer Drug Screen. Data for the bub3 strain (AID 167); details: S. cerevisiae bub3 mutant strain, at 50.0 µM, stronger effect = higher value
Method in brief: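 Steps: expose the mutant yeast strain to compound; grow alongside vehicle-treated cultures; measure growth; express inhibition against the vehicle cultures.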

[6] = NCI Yeast Anticancer Drug Screen. Data for the mlh1 rad18 strain (AID 175); details: S. cerevisiae mlh1 rad18 strain growth inhibition; at 50.0 µM; stronger effect = higher value
Method in brief: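 Read-out is yeast growth inhibition, calculated against vehicle-only controls. The compound was applied to a strain engineered with DNA damage repair alterations.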

Measured: growth inhibition

C/C(=N\NC(=S)Nc1ccc(C(=O)O)cc1)c1nccc2ccccc12
inactive: [1] 3.2% | [2] 1.1% | [3] 4.2% | [4] 28.9% | [5] 9.75% | [6] 7.25%

Cc1ccc2c(c1)Nc1ccccc1P2(=O)O
inactive: [1] 7.8% | [2] -3.15% | [3] -40% | [4] 37.6% | [5] 14.3% | [6] -15.4%

O=C(OC1CCCC1OC(=O)c1ccccc1)c1ccccc1 (centres undefined)
inactive: [1] -11.5% | [2] 9.6% | [3] 1.6% | [4] -5.3% | [5] 12.2% | [6] 22.4%

CCOC(=O)c1cc2cc(C)cc(C(=O)c3ccc([N+](=O)[O-])cc3)c2[nH]1
inactive: [1] 15.1% | [2] 25.4% | [3] 30.6% | [4] 4.15% | [5] -0.55% | [6] -16.3%

O=[N+]([O-])c1cc2c3ccccc3ccc2c2ccccc12
inactive: [1] -5.6% | [2] 6.95% | [3] 12.2% | [4] -78.8% | [5] 19.6% | [6] 21.6%

CC(C)(C)C(OC(=O)Cc1ccccc1)c1ccc2c(c1)OCO2 (centres undefined)
inactive: [1] -9.05% | [2] -2.7% | [3] 2% | [4] -3.25% | [5] 51.4% | [6] -12.1%

CC(=O)N(C(C)=O)n1c(Cc2ccc(C)cc2)nn(C(C)=O)c1=O
inactive: [1] -26.9% | [2] 15.2% | [3] -16.9% | [4] 13.3% | [5] -1.75% | [6] -27.9%

CCOC(=O)c1cc2ccccc2nc1N
inactive: [1] 0% | [2] 3.45% | [3] -7.15% | [4] -21.5% | [5] -17.1% | [6] 1.1%

CC(=N\N=C\c1ccccn1)/C(C)=N/N=C(C)/C(C)=N/N=C(C)/C(C)=N/N=C/c1ccccn1
inactive: [1] 31.7% | [2] 22.2% | [3] 21.4% | [4] 14.2% | [5] 15.2% | [6] -34%

COc1ccc(N=Cc2ccc(C=Nc3ccc(OC)cc3OC)cc2)c(OC)c1
inactive: [1] 10.6% | [2] -21.6% | [3] 5.15% | [4] 7.7% | [5] -5.45% | [6] -1.9%

CN(C)CCNC(=O)c1cccc2ccc(-c3ccncc3)nc12
inactive: [1] 6.15% | [2] 11% | [3] -20.7% | [4] -3.3% | [5] -19.9% | [6] -27.8%

CC(c1ccccc1)N1COc2cc3c(cc2C1)CN(C(C)c1ccccc1)CO3 (centres undefined)
inactive: [1] -11.8% | [2] 0.4% | [3] -6.8% | [4] -28.3% | [5] -1.3% | [6] 6.7%

O=C1c2ccccc2S(=O)N1OCc1ccccc1 (centres undefined)
inactive: [1] -0.85% | [2] 0.75% | [3] 15.4% | [4] -16.6% | [5] 0.95% | [6] 9.6%

CCC(C)(C)c1ccc(OCCO)cc1
inactive: [1] -29.2% | [2] -29.4% | [3] -20.8% | [4] -12.9% | [5] -19.2% | [6] -23.4%

NS(=O)(=O)c1ccc(NO)cc1
inactive: [1] -16.1% | [2] -7.45% | [3] 6.3% | [4] -15.2% | [5] 6.9% | [6] 9.85%

COc1cc([C@@H]2OC(=O)C3C2C(=O)O[C@H]3c2ccc(O)c(OC)c2)ccc1O (some centres undefined)
inactive: [1] 7.55% | [2] 14.2% | [3] 9.25% | [4] 17.4% | [5] 0.55% | [6] 24.2%

COC(=O)CC(c1ccc2c(c1)OCO2)N1CCOCC1 (centres undefined)
inactive: [1] -6.3% | [2] 31.3% | [3] 19.5% | [4] -6.1% | [5] 21.2% | [6] 42.9%

CC1O[C@@]2(CC[C@H]3[C@@H]4CCC5=CC(=O)CC[C@]5(C)[C@H]4CC[C@@]32C)C1=O (some centres undefined)
inactive: [1] -0.55% | [2] 4.95% | [3] 11.4% | [4] -16.8% | [5] 26.9% | [6] 25.9%

CN(C)N=Nc1ccc(C(=O)N/N=C/c2ccccc2[N+](=O)[O-])cc1
inactive: [1] -13.8% | [2] 1.2% | [3] -16.6% | [4] -18.2% | [5] -14.7% | [6] -40.8%

NN1CC(=O)N(c2ccccc2)CC1=O
inactive: [1] 0.5% | [2] 4.45% | [3] -0.6% | [4] 42.8% | [5] -7.65% | [6] 4.7%

CC(=O)OC1CC2C(CCC3CC(C(C)=O)CCC32C)C2CCC(/C(C)=C/C=C(c3ccccc3)c3ccccc3)C12C (centres undefined)
inactive: [1] 19.6% | [2] 3.1% | [3] 7.35% | [4] -9.4% | [5] -3.05% | [6] 2.6%

CNc1ccc(Oc2ccccc2)cc1[N+](=O)[O-]
inactive: [1] -2.2% | [2] 6.4% | [3] -11.3% | [4] -34.6% | [5] -9.9% | [6] -11%

O=NN(CCCl)C(=O)NC1CCC(O)CC1 (centres undefined)
inactive: [1] -16.9% | [2] -10.8% | [3] -24% | [4] 13.2% | [5] -4.2% | [6] -4.2%

[Cu+2].[Cu+2].[O-]c1ccccc1C=Nc1ccccc1[O-].[O-]c1ccccc1C=Nc1ccccc1[O-]
inactive: [1] 7.25% | [2] -0.95% | [3] -1.2% | [4] 16.9% | [5] 2.1% | [6] 1.55%

O=C1CSCN1N1CSCC1=O
inactive: [1] -5.85% | [2] 3.1% | [3] 7.85% | [4] -4.35% | [5] 8.95% | [6] 18.8%

CC1CC=CCC1COB(OCC1CC=CCC1C)OCC1CC=CCC1C (centres undefined)
inactive: [1] 22.8% | [2] -21.5% | [3] 29.1% | [4] 23.1% | [5] 24.3% | [6] -0.25%

[Cl][Ge]([Cl])([c]1ccccc1)[c]1ccccc1
inactive: [1] 29.1% | [2] 20.9% | [3] 29.1% | [4] 12.8% | [5] 43% | [6] 29.1%

CSc1cc(C)c(C#N)c(SC)n1
inactive: [1] -32.6% | [2] -32.1% | [3] -12.9% | [4] -5.7% | [5] 0.05% | [6] -12.4%

O=C(CCc1cc(-c2ccc(F)cc2)n[nH]1)N(Cc1ccccc1)Cc1ccccc1
inactive: [1] -20.1% | [2] 11.2% | [3] -27.8% | [4] 2.25% | [5] -20.2% | [6] -9%

CCOC(=O)C1(C(=O)OCC)CCCN1C(=O)[C@H](CNC(=O)OC(C)(C)C)NC(=O)OCc1ccccc1
inactive: [1] 32.1% | [2] 12.8% | [3] -10.9% | [4] -0.45% | [5] -30.1% | [6] -79.8%

O=CC1N=C(Cc2ccccc2)OC1=O (centres undefined)
inactive: [1] 25.6% | [2] 10% | [3] -6.2% | [4] -4.55% | [5] -7.35% | [6] 8.2%

COc1cc(C=NCc2ccccc2)cc(OC)c1O
inactive: [1] -1.05% | [2] 19.2% | [3] 4.7% | [4] -14.6% | [5] 19.8% | [6] 8.9%

O=C(O)C(CCOc1ccccc1)CCOc1ccccc1
inactive: [1] 0.7% | [2] -15.2% | [3] 3.5% | [4] -10.4% | [5] -9.15% | [6] -26.3%

COc1ccc2nc3cc(Cl)ccc3c(NCCC3CCCN4CCCCC34)c2c1 (centres undefined)
inactive: [1] 33% | [2] 26.4% | [3] 14.6% | [4] 21.6% | [5] 12.4% | [6] 33%

ClCCOCc1ccc(Cl)c(Cl)c1
inactive: [1] 8.8% | [2] -16.9% | [3] 6.15% | [4] -13.5% | [5] -18% | [6] 9%

CC(=O)CCC(=O)CC(=O)CCC(=O)Nc1cc(Cl)ccc1Cl
inactive: [1] 15.3% | [2] 24.2% | [3] 19.9% | [4] 31.2% | [5] 2.5% | [6] 6.2%

Cc1c([N+](=O)[O-])cc(C(C)(C)C)c(OC(=O)C(C)(C)C)c1[N+](=O)[O-]
active: [5] 92.4%
inactive: [1] 53.4% | [2] 44.9% | [3] 59.8% | [4] 41.5% | [6] 54.3%

CN1C(=O)C(/C=N/NC(=O)c2cccnc2)C(N)N(C)C1=O (centres undefined)
inactive: [1] 4.85% | [2] 18.2% | [3] -4.8% | [4] -1.45% | [5] -41.9% | [6] 31.7%

COC(=O)[C@@H](N1C(=O)c2ccccc2C1=O)C1(C)CC(Cl)=NO1 (some centres undefined)
inactive: [1] -14.4% | [2] 2.75% | [3] -14.7% | [4] -11.8% | [5] 4.45% | [6] 12.1%
